Chronic BCR inh: inhibitors of chronic active B-cell receptor signaling. ABC-DLBCL IkBa-CBG/CBR reporter, luminescence ratio, 4 h. Potency, µM (titrated, usually from 46.1 µM), for inactives: at the top dose activity change, negative = inhibition, most hits filed as inhibitors. actives 0.05% (n = 340,000). AID 493014; active means well fitted inhibition curve with a large enough effect in the signal ratio, with a control signal flat, not every such curve was filed as active; inconclusive means small, poorly fitted or top-dose-only effect, or effect the other way, or a change in a side signal; the % refers to the signal ratio;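 further: potency means the concentration at half of the fitted maximal effect; plate controls were basal doxycycline-induced cells for no effect and cells given 10 µM MG132 for full effect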
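Concentration-response series (up to 46 uM) were applied to TMD8 dual-reporter cells for 4 h at 37C with doxycycline. Green/red ratio, after filter-overlap correction, defined %Activity; red signal alone was normalised to basal cells and zero luminescence.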
D3 ag: agonists of human D3 dopamine receptor; max activation, %; D3R DiscoveRx beta-arrestin cells, luminescence, 90 min; actives 0.58% (n = 410,000); P35462; in the data active means max activation above about 30%; further: 0% is about no effect
Target sequence (P35462 whole entry, looked up): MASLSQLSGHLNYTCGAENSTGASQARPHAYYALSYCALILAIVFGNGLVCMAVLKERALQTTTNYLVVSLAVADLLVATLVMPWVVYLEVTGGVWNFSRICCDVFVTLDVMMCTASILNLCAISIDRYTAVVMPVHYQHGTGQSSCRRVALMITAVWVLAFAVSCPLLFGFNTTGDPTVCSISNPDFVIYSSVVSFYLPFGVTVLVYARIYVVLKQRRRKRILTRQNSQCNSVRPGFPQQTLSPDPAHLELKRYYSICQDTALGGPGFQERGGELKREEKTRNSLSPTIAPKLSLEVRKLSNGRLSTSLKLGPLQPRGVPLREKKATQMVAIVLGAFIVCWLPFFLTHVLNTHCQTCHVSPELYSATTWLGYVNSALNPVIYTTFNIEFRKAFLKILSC
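Agonist-mode cell screen: cells plated at 1500/well and incubated overnight at 37 °C, then exposed to library compounds for 90 min at 37 °C. Detection reagent was added for 30–60 min at room temperature, and luminescence was read.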
DRD3 antagonist: antagonists of human D3 dopamine receptor | actives 2.5% (n = 360,000) | D3R cells, DiscoveRx beta-arrestin luminescence, antagonist mode; stronger effect = lower value | max response, negative = inhibition, %; in the data active means max response below about -50%; inconclusive means no clear call, values can overlap the other calls; further: on the % scale 0 is the no-effect control and ±100 the full control effect
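Cells plated overnight at 1500 cells/well, then exposed to library compounds with dopamine controls for 90 minutes at 37 degrees C. DiscoveRx reagent added for 30–60 minutes at room temperature; luminescence read, quantitative HTS format.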
D1 agonist: activates the human D1 dopamine receptor; activation, % at 2 µM; P21728; AID 504660; actives 1% (n = 360,000); HEK293 T-REx D1 cells, calcium flux, agonist mode; in the data active means activation above about 30%; further: 0% is about no effect
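Tetracycline-induced HEK293 TREx D1 cells, force-coupled to calcium signalling, were dye-loaded with a no-wash calcium kit. Compound was pin-added after a 10 s baseline. Fluorescence was read kinetically at 1 cycle/s for 180 s, with calcium rises flagged as agonism.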
D1 antag: human D1 dopamine receptor antagonism; HEK293 TREx D1 cells, calcium flux, dopamine EC80; stronger effect = lower value; activity change, negative = inhibition, % at 10 µM; actives 3.2% (n = 360,000); in the data active means activity change below about -30%; further: on the % scale 0 is the no-effect control and ±100 the full control effect
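Cells carrying a force-coupled, tetracycline-inducible human D1 receptor report calcium flux. Each well gets a 10 s baseline, compound with 180 s monitoring, then an EC80 dopamine stimulus with a second 180 s kinetic read.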
D1 potentiator: potentiators of human D1 dopamine receptor; P21728; HEK293 TREx D1 cells, calcium flux, dopamine EC20 potentiation; potentiation, % at 10 µM; actives 0.036% (n = 360,000); AID 504651; in the data active means potentiation above about 30%; further: 0% is about no effect
Active calls of the source: *; ? = inconclusive; . = no result shown. Only some compounds are listed: those with a hit (about 6% of all), similar ones and a draw of the others.

SMILES	Chronic BCR inh	D3 ag	DRD3 antagonist	D1 agonist	D1 antag	D1 potentiator
CC[C@H]1[C@@H]2C[C@H]3[C@@H]4N(C)c5ccccc5[C@]45C[C@@H](C2[C@H]5O)N3[C@@H]1O (stereo not given in full)	.	-25	.	.	.	.
c1ccc(CN2CCc3nc4ccccc4cc3C2)cc1	?	60*	-10	2	1	-3
COc1ccccc1NC(=O)N(Cc1ccc2c(c1)OCO2)C1CCN(Cc2ccccc2)CC1	.	-34	.	4	-2	-3
CSc1ccc(CN2CCN(c3ccccc3C)CC2)cc1	-2%	-10	-73*	2	-1	-5
NC(=O)CN1CC(O)CC1=O (stereo not given)	.	-11	.	.	.	.
O=[N+]([O-])c1cccc(CN2CCN(Cc3ccc(Br)cc3)CC2)c1	7%	-7	-102*	-1	-24	-5
CCCCN(Cc1ccccc1)C1CCN(CCc2ccccc2)CC1	4%	-25	?	2	6	-13
CCOc1c(Cl)cc(CNC(C)C(O)c2ccccc2)cc1OC (stereo not given)	-15%	1	0	12	15	-1
Cc1ccc(CN2CCN(C)CC2)c(C)c1	8%	2	-16	-1	-17	-3
CN(C)C1CCc2[nH]c3c(F)cc(F)cc3c2C1 (stereo not given)	.	-10	-105*	.	.	.
Clc1ccccc1CN1CCN(c2ccccc2Cl)CC1	18%	-30	-83*	2	-7	0
Nc1ccc(CCN2CCN(c3cccc(C(F)(F)F)c3)CC2)cc1	.	-64	-109*	.	.	.
COCCN(CCOC)C(=O)CCn1c(=O)oc2ccccc21	?	1	14	0	-7	-2
CCCN(CCC)c1c([N+](=O)[O-])cc(S(N)(=O)=O)cc1[N+](=O)[O-]	.	-3	.	.	.	.
O=[N+]([O-])c1cc(F)c(N2CCCC2)cc1Br	-4%	24	8	17	-19	7
O=[N+]([O-])c1ccc(N2CCCCCC2)c2nonc12	?	-4	-12	526*	6	6
O=[N+]([O-])c1ccc(NCc2ccc(Cl)cc2)c2ccncc12	0%	2	0	5	-13	-3
CNc1ccc(C(=O)CC(O)CCC(C)C2OC(=O)CC(O)CC(=O)CC(O)CC(O)CC(O)CC(O)CC3(O)CC(O)C(C(=O)OC)C(CC(O[C@@H]4O[C@H](C)[C@@H](O)[C@H](N)[C@@H]4O)/C=C/C=C/C=C/C=C/C=C/C=C/C=C/C2C)O3)cc1 (stereo not given in full)	.	8	.	.	.	.
CC(C)(O)[C@@H]1[C@H]2OC(=O)[C@@H]1[C@]1(O)C[C@H]3O[C@]34C(=O)O[C@H]2[C@]14C	.	-2	.	.	.	.
COc1ccc(NC(=O)c2cccn(Cc3ccc(Cl)cc3)c2=O)c(OC)c1	.	16	.	2	-40*	0
CC(C)=CCN1CC[C@@]2(C)c3cc(O)ccc3C[C@@H]1[C@@H]2C	.	-24	.	.	.	.
O=C(c1ccc2c3c(cccc13)CC2)C1CCCN(Cc2ncc[nH]2)C1 (stereo not given)	5%	-8	-12	4	1	2
O=C(CCl)c1ccc(Oc2ccc(C(=O)CCl)cc2)cc1	.	-5	.	.	.	.
O=C(N[C@@H]1N=C(c2ccccc2F)c2cccc3c2N(CC3)C1=O)c1cc2ccccc2[nH]1	.	-11	.	.	.	.
COC(=O)C1=C(c2ccc(C(C)=O)cc2)C[C@@H]2CC[C@H]1N2C(=O)NC(C)C	-7%	9	4	-1	-91*	-7
SMILES	Chronic BCR inh	D3 ag	DRD3 antagonist	D1 agonist	D1 antag	D1 potentiator
CC(C)N1CCN(Cc2ccccc2C(F)(F)F)CC1CCO (stereo not given)	2%	-11	-53*	1	5	-4
CC(C)Oc1cccnc1N(C)C1CCN(Cc2ccccc2)CC1	.	0	-95*	.	.	.
NCCc1c[nH]c2ccc(F)cc12	-1%	.	.	1	-30*	-3
Cc1ccc(-n2c(/C=C\c3ccc(F)c(F)c3)nc3ccccc3c2=O)c(C)c1	-9%	14	.	0	10	-1
Oc1cc(Cl)c(Cl)c(Cl)c1	.	61*	68	.	.	.
COc1ccc(C[C@H]2CN3C(=NC[C@@H]3C(C)C)N2CCNC(=O)c2ccc(C)c(Br)c2)cc1	?	-55	-64*	30*	0	-3
NCCc1ccc(OCc2ccccc2)c(OCc2ccccc2)c1	-15%	1	4	34*	11	-2
O=[N+]([O-])c1ccc(N2CCCC(C(F)(F)F)C2)c2ccncc12 (stereo not given)	3%	32*	17	6	-21	0
CN1CCN=C(c2ccccc2)c2cc(Cl)ccc21	.	-1	.	.	.	.
CCC1=CCN(CCc2c(C)[nH]c3ccccc23)CC1	.	-56	-63*	.	.	.
COc1ccc2c(c1)/C(=C/c1cnc[nH]1)C(=O)N2	?	22	23	1	-34*	-2
Brc1cc2c(cc1CN1CCN(c3ccccc3)CC1)OCCO2	11%	-28	-73*	1	-3	-2
C[C@]12CC[C@H]3[C@@H](CCC4=C(O)C(=O)CC[C@@H]43)[C@@H]1CC[C@@H]2OC(=O)CCC1CCCC1	.	3	.	.	.	.
CN1CCN(c2cc(N3CCCC3)c([N+](=O)[O-])cc2F)CC1	5%	2	-78*	2	0	-7
COc1ccc(-c2nc3ccc(Br)cn3c2CC(=O)N2CCCC2)cc1OC	.	-8	-52*	.	.	.
C=CC(=O)NCNC(=O)C=C	0%	-88	-76*	11	.	5
COc1ccc(CN2CCN(Cc3ccccc3OC)CC2)cc1	2%	-20	?	3	-6	-8
CN1CCN(CC#CCOc2ccc(Cl)cc2)CC1	-2%	-16	-23	4	-2	-2
CCOC(=O)[C@]12Cc3cc4ccccc4cc3[C@H]1N(Cc1ccccc1)C(=O)c1cc(OC)ccc12	.	-1	-20	.	.	.
N#CC1(N2CCCCC2)CCCCC1	.	6	.	.	.	.
COc1ccc(S(=O)(=O)Cc2ccc(C(=O)N3CCC4(CC3)OCCO4)o2)cc1	20%	-4	-1	-1	13	3
CCC(OC(C)=O)C(CC(C)NC)(c1ccccc1)c1ccccc1 (stereo not given)	.	-13	.	.	.	.
CN1C(=O)C(O)N=C(c2ccccc2)c2cc(Cl)ccc21 (stereo not given)	.	4	.	.	.	.
CN1CCN(Cc2ccc3ccccc3c2)CC1	3%	-3	-20	8	2	-2
O=C1NCN(c2ccccc2)C12CCN(C(c1cccc3ccccc13)c1nnnn1Cc1ccccc1)CC2 (stereo not given)	.	-9	0	.	.	.
Cc1cccc(NS(=O)(=O)c2ccc(C(=O)N3CCN(c4ccccc4O)CC3)cc2)c1C	?	1	15	3	-8	-8
C[C@H]1CNCCc2ccc(Cl)cc21	.	-9	.	.	.	.
O=C(NNC(=S)Nc1ccccc1)C1CCCCC1	?	-11	?	0	0	-4

Compound activity deposited in PubChem by National Center for Advancing Translational Sciences (NCATS).
